For three molecules, outcome and AC50 results are on record in PubChem BioAssay (EPA / NIEHS).

Holding throughout (details): mRNA level, 48 h; actives raise or lower the signal
Read-out in assay [1]: Cyclin Dependent Kinase Inhibitor 1A (CDKN1A), CDKN1A (gene 1026)
Briefly: LTEA_HepaRG_CDKN1A: Life Technologies and Expression Analysis (LTEA) Assay for Cyclin Dependent Kinase Inhibitor 1A (CDKN1A) using HepaRG (AID 2283450). In outline:
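HepaRG, 48 h dosing, 8-pt half-log series from 100 uM top, 0.5% DMSO vehicle, duplicates. Readout: TaqMan qRT-PCR of CDKN1A transcript, housekeeping-normalized (ACTB, GAPDH, POLR2A). Up/down curve fit relative to DMSO.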

Read-out in assay [2]: Cyclin D1 (CCND1), CCND1 (gene 595)
Briefly: LTEA_HepaRG_CCND1: Life Technologies and Expression Analysis (LTEA) Assay for Cyclin D1 (CCND1) using HepaRG (AID 2283451).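 For AC50: differentiated human HepaRG liver cells in serum-free induction medium; TaqMan qRT-PCR transcript level normalised to ACTB GAPDH and POLR2A housekeeping genes.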 Summed up: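 qRT-PCR (Fluidigm 96.96 array) read-out of transcript level, housekeeping-normalized (ACTB/GAPDH/POLR2A). HepaRG cells, 48 h chemical exposure, 8-point half-log series from 100 uM, 0.5% DMSO vehicle; gain or loss relative to DMSO baseline.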

Read-out in assay [3]: catalase (CAT), CAT (gene 847)
Briefly: LTEA_HepaRG_CAT: Life Technologies and Expression Analysis (LTEA) Assay for catalase (CAT) using HepaRG (AID 2283452). In outline:
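Expression of CAT was quantified by TaqMan qRT-PCR with ACTB/GAPDH/POLR2A normalization after 48 h chemical exposure of HepaRG. Eight-point half-log series, top 100 uM, in 0.5% DMSO; gain or loss fitted against vehicle.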

Read-out in assay [4]: flavin-containing dimethylaniline monooxygenases 3 (FMO3), FMO3 (gene 2328)
Briefly: LTEA_HepaRG_FMO3: Life Technologies and Expression Analysis (LTEA) Assay for flavin-containing dimethylaniline monooxygenases 3 (FMO3) using HepaRG (AID 2283453).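 For AC50: differentiated human HepaRG liver cells in serum-free induction medium.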 Summed up:
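Eight-point concentration-response in serum-free HepaRG cultures (top 100 uM, 0.5% DMSO, 48 h). Read-out: FMO3 mRNA level normalized to three endogenous control genes, fitted bidirectionally versus vehicle.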

Read-out in assay [5]: Cytochrome P450 (CYP1A1), CYP1A1 (gene 1543)
Briefly: LTEA_HepaRG_CYP1A1: Life Technologies and Expression Analysis (LTEA) Assay for Cytochrome P450 (CYP1A1) using HepaRG (AID 2283454). In outline: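 qRT-PCR read-out: CYP1A1 transcript normalized to three housekeeping genes, fitted bidirectionally against 0.5% DMSO vehicle baseline. Human HepaRG cells, 48 h chemical exposure, 8-point half-log series topping at 100 uM.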

Read-out in assay [6]: CFLAR gene, CFLAR (gene 8837)
Briefly: LTEA_HepaRG_CFLAR: Life Technologies and Expression Analysis (LTEA) Assay for CFLAR gene using HepaRG (AID 2283455). In outline:
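Transcript level by qRT-PCR (normalized to ACTB, GAPDH and POLR2A) after 48 h chemical exposure of HepaRG cells, top concentration 100 uM with half-log steps, 0.5% DMSO vehicle, duplicates; fitted bidirectionally against DMSO baseline.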

Read-out in assay [7]: Forkhead box O1 (FOXO1), FOXO1 (gene 2308)
Briefly: LTEA_HepaRG_FOXO1: Life Technologies and Expression Analysis (LTEA) Assay for Forkhead box O1 (FOXO1) using HepaRG (AID 2283456). Summed up: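 FOXO1 transcript quantified by qRT-PCR after 48 h chemical exposure (top 100 uM, half-log steps, 0.5% DMSO) of HepaRG cells, housekeeping-normalized (ACTB/GAPDH/POLR2A). Changes fitted in both directions relative to vehicle.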

Read-out in assay [8]: growth arrest and DNA damage 45 (GADD45A), GADD45A (gene 1647)
Briefly: LTEA_HepaRG_GADD45A: Life Technologies and Expression Analysis (LTEA) Assay for growth arrest and DNA damage 45 (GADD45A) using HepaRG (AID 2283458). Summed up: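 HepaRG, 48 h exposure, 8 conc. (top 100 uM, half-log steps), 0.5% DMSO vehicle, duplicates. Read-out: qRT-PCR mRNA level, housekeeping-normalized (ACTB/GAPDH/POLR2A). Curves fit bidirectionally vs DMSO baseline.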

Read-out in assay [9]: Forkhead box O3 (FOXO3), FOXO3 (gene 2309)
Briefly: LTEA_HepaRG_FOXO3: Life Technologies and Expression Analysis (LTEA) Assay for Forkhead box O3 (FOXO3) using HepaRG (AID 2283459). Summed up:
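FOXO3 transcript measured by qRT-PCR (normalized to ACTB, GAPDH, POLR2A) after 48 h exposure of HepaRG cells in serum-free induction medium. Duplicates, eight half-log concentrations up to 100 uM, 0.5% DMSO; gain or loss fitted against DMSO.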

Read-out in assay [10]: ABC Transporter (ABCB1), ABCB1 (gene 5243)
Briefly: LTEA_HepaRG_ABCB1: Life Technologies and Expression Analysis (LTEA) Assay for ABC Transporter (ABCB1) using HepaRG (AID 2283460). Summed up: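 ABCB1 transcript level measured by TaqMan qRT-PCR against three housekeeping genes after 48 h chemical exposure of differentiated HepaRG cells. Top concentration 100 uM, half-log steps, eight points, 0.5% DMSO vehicle; bidirectional fit relative to DMSO.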

Read-out in assay [11]: growth arrest and DNA damage 45 (GADD45B), GADD45B (gene 4616)
Briefly: LTEA_HepaRG_GADD45B: Life Technologies and Expression Analysis (LTEA) Assay for growth arrest and DNA damage 45 (GADD45B) using HepaRG (AID 2283461). In outline:
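qRT-PCR read-out (Fluidigm TaqMan, housekeeping-normalized) of mRNA change in human HepaRG cells after 48 h chemical exposure; 8-point curve, top 100 uM, half-log steps, 0.5% DMSO vehicle; gain or loss fitted relative to DMSO baseline.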

Read-out in assay [12]: ABC Transporter (ABCC3), ABCC3 (gene 8714)
Briefly: LTEA_HepaRG_ABCC3: Life Technologies and Expression Analysis (LTEA) Assay for ABC Transporter (ABCC3) using HepaRG (AID 2283462). In outline: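 qRT-PCR read-out of ABCC3 transcript, normalized to three housekeeping genes (ACTB, GAPDH, POLR2A), after 48 h chemical exposure of human HepaRG cells. Eight half-log concentrations, highest 100 uM, in 0.5% DMSO; gain or loss fitted relative to DMSO baseline.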

Read-out in assay [13]: ABC Transporter (ABCB11), ABCB11 (gene 8647)
Briefly: LTEA_HepaRG_ABCB11: Life Technologies and Expression Analysis (LTEA) Assay for ABC Transporter (ABCB11) using HepaRG (AID 2283463). In outline: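 ABCB11 transcript levels quantified by TaqMan qRT-PCR against three housekeeping genes after 48 h chemical exposure of HepaRG cultures. Concentrations up to 100 uM in half-log steps, 0.5% DMSO vehicle; both induction and suppression scored.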

Read-out in assay [14]: ABC Transporter (ABCC2), ABCC2 (gene 1244)
Briefly: LTEA_HepaRG_ABCC2: Life Technologies and Expression Analysis (LTEA) Assay for ABC Transporter (ABCC2) using HepaRG (AID 2283464). In outline: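 qRT-PCR (TaqMan, Fluidigm array) read-out of ABCC2 mRNA, normalized to three housekeeping genes. Differentiated HepaRG cells were treated 48 h in serum-free induction medium with 8-point half-log series from 100 uM in 0.5% DMSO; curves fitted bidirectionally relative to DMSO.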

Read-out in assay [15]: Broad substrate specificity ATP-binding cassette transporter ABCG2 (Homo sapiens) (UniProt Q9UNQ0)
Briefly: LTEA_HepaRG_ABCG2: Life Technologies and Expression Analysis (LTEA) Assay for ABC Transporter (ABCG2) using HepaRG (AID 2283465). Summed up: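 ABCG2 transcript was quantified by TaqMan qRT-PCR against three housekeeping genes in HepaRG cells. Cells were treated in duplicate for 48 h across an 8-point half-log series up to 100 uM, with 0.5% DMSO vehicle. Gain or loss versus DMSO was fit.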

Read-out in assay [16]: ATP-citrate lyase (ACLY), ACLY (gene 47)
Briefly: LTEA_HepaRG_ACLY: Life Technologies and Expression Analysis (LTEA) Assay for ATP-citrate lyase (ACLY) using HepaRG (AID 2283466). Summed up:
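ACLY mRNA quantified by qRT-PCR on Fluidigm arrays against three housekeeping genes, after 48 h chemical treatment of HepaRG cells (top concentration 100 uM, half-log steps, 0.5% DMSO vehicle). Up- or down-regulation fitted relative to DMSO.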

Read-out in assay [17]: Alkaline Phosphatase, Placental (ALPP) gene, ALPP (gene 250)
Briefly: LTEA_HepaRG_ALPP: Life Technologies and Expression Analysis (LTEA) Assay for Alkaline Phosphatase, Placental (ALPP) gene using HepaRG (AID 2283468).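 For AC50: differentiated human HepaRG liver cells in serum-free induction medium.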 In outline: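 qRT-PCR readout of ALPP mRNA (Fluidigm TaqMan), normalized to ACTB/GAPDH/POLR2A, after 48 h chemical exposure of HepaRG cells; 8-point half-log series, top 100 uM, 0.5% DMSO vehicle. Bidirectional curve fit versus DMSO baseline.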

Read-out in assay [18]: Bcl-2 (BAD) gene, BAD (gene 572)
Briefly: LTEA_HepaRG_BAD: Life Technologies and Expression Analysis (LTEA) Assay for Bcl-2 (BAD) gene using HepaRG (AID 2283469). In outline:
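Read-out: qRT-PCR of BAD mRNA, normalized to three housekeeping genes. Human HepaRG cultures got 48 h chemical exposure in 0.5% DMSO, duplicate eight-point half-log series topping at 100 uM. Gain or loss of signal fitted versus DMSO vehicle.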

Read-out in assay [19]: Peroxisomal acyl-coenzyme A oxidase 1 (ACOX1) gene, ACOX1 (gene 51)
Briefly: LTEA_HepaRG_ACOX1: Life Technologies and Expression Analysis (LTEA) Assay for Peroxisomal acyl-coenzyme A oxidase 1 (ACOX1) gene using HepaRG (AID 2283467). Summed up:
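ACOX1 transcript levels were quantified by TaqMan qRT-PCR against three housekeeping genes after 48 h chemical exposure of differentiated human HepaRG cells. Exposure used eight half-log steps topping at 100 uM, 0.5% DMSO vehicle, in duplicate. Bidirectional curve fits were made relative to DMSO.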

The source made the active and inactive calls. Rule for the calls: active = hit-call score of the fitted dose curve at least 0.9, where 1 is the maximum; inactive = score below 0.9.

Broad substrate specificity ATP-binding cassette transporter ABCG2 (Homo sapiens), sequence (Q9UNQ0 whole entry, looked up): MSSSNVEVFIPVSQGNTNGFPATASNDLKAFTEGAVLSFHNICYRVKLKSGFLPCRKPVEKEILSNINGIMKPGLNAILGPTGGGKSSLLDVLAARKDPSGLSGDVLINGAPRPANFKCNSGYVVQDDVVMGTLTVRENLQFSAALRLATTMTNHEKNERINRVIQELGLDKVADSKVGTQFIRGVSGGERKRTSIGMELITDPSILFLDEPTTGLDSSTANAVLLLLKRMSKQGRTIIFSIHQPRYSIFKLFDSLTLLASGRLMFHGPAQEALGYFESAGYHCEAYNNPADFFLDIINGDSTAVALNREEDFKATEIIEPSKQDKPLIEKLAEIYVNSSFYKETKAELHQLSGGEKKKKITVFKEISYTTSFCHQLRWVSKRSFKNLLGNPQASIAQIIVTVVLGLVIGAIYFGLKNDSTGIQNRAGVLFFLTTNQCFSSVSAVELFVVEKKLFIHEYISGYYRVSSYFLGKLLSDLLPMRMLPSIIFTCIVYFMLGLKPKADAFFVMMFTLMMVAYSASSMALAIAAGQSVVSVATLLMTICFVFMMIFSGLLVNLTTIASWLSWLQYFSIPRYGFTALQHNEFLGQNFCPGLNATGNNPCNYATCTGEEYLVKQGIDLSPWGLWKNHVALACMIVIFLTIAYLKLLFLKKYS

In the case of `CN(C[C@@H](CC[N+]12CCC(C3CCCCC3)(CC1)CC2)c1ccc(Cl)c(Cl)c1)C(=O)c1cc(C(F)(F)F)cc(C(F)(F)F)c1`, the result in [1], in [11], in [12], in [15], in assay [16] and in [18] was inactive. Moreover, the AC50 in [2] is 28.9 µM (active); in assay [3], 17.5 µM (active); in assay [4], 50 µM (active); in assay [5], 14.9 µM (active); in assay [6], 50 µM (active); in assay [7] it was 35.9 µM (active). The AC50 was 0.171 µM (active) in assay [8]; 30.6 µM (active) in assay [9]; 74.2 µM (active) in assay [10]; 14.5 µM (active) in [13]; 63.3 µM (active) in assay [14]; 3.14 µM (active) in assay [17].
Consider `Clc1ccccc1C(c1ccccc1)(c1ccccc1)n1ccnc1`, for which the AC50 in assay [1] is 91.2 µM (active); in [2], 82.1 µM (active); in assay [3] it was 21 µM (active); in assay [4], 96.5 µM (active); in [5] it was 9.17 µM (active); in [10], 15.8 µM (active). Besides, the AC50 was 78.3 µM (active) in assay [12]; 28.6 µM (active) in assay [13]; 37.5 µM (active) in [15]; 8.91 µM (active) in assay [16]; 60 µM (active) in assay [19]; 9.09 µM (active) in assay [17]. For the same molecule, in [18], the AC50 is 91.3 µM (active). In addition, the molecule was classed as inactive in assay [6], in [7], in assay [8], in assay [9], in [11] and in [14].
As for `CC(C)(O)c1ccc(CNC(=O)c2cccnc2Oc2ccc3nonc3c2)cc1`, the result in assay [1], in assay [2], in assay [3], in assay [4], in assay [6] and in [7] was inactive. For the same molecule, the molecule was called inactive in assay [8], in assay [9], in [11], in assay [13], in assay [15] and in [16]. Moreover, the result in assay [17] and in assay [18] was inactive. Also, the results for the AC50 in [5], in assay [10] and in assay [14] were 34.7 µM (active), 50 µM (active) and 50 µM (active), respectively.
